PubChem BioAssay AID1159580 (chemical genetic matrix, 2015)
Screen size: about 5,500 compounds; about 2,000 (36%) were called active. Inconclusive results (about 18%) are left out. Cut-off read from the data, not from the text of the source: active = normalized growth mostly below about 0.91 (no sharp cut-off); inconclusive = no clear call, values can overlap the other calls; inactive = mostly above about 0.92. Some of the results follow.

Assay: chemical genetic growth profiling, strain panel (AID 1159580);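 note: tested at 20 µM; growth read once vehicle control cultures reached saturation at 30 °C; 1 = growth at the plate median or of vehicle wells; lower values mean less growth of the strain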
Settings: S. cerevisiae deletion strains, growth OD

Measured: normalized growth

CC(=O)N[C@@H](CC(=O)O)C(=O)O
inactive: locus YAL013W, strain DEP1, hits give low values 1.01 | locus YAL021C, strain ccr4, hits give low values 0.998 | locus YAL026C, strain drs2, hits give low values 1.01 | locus YAL030W, strain snc1, hits give low values 0.997 | locus YBL061C, strain skt5, hits give low values 1.01 | locus YBR009C, strain hhf1, hits give low values 1.01 | locus YBR021W, strain FUR4, hits give low values 1.02 | locus YBR023C, strain chs3, hits give low values 1 | locus YBR171W, strain sec66, hits give low values 1 | locus YBR229C, strain ROT2, hits give low values 1.01 | locus YBR231C, strain swc5, hits give low values 0.982 | locus YBR279W, strain paf1, hits give low values 1 | locus YCL011C, strain gbp2, hits give low values 1.01 | locus YCL016C, strain dcc1, hits give low values 1 | locus YCL029C, strain bik1, hits give low values 1.03 | locus YCL069W, strain vba3, hits give low values 1.01 | locus YCR088W, strain abp1, hits give low values 1 | locus YDL005C, strain med2, hits give low values 0.997 | locus YDL035C, strain GPR1, hits give low values 1 | locus YDL040C, strain nat1, hits give low values 1.01 | locus YDL074C, strain BRE1, hits give low values 1.01 | locus YDL101C, strain DUN1, hits give low values 1.01 | locus YDL134C, strain PPH21, hits give low values 1.01 | locus YDL185W, strain tfp1, hits give low values 1.02 | locus YDL192W, strain arf1, hits give low values 1.02 | locus YDR001C, strain nth1, hits give low values 1.01 | locus YDR069C, strain doa4, hits give low values 1.03 | locus YDR101C, strain arx1, hits give low values 1.02 | locus YDR137W, strain rgp1, hits give low values 0.997 | locus YDR150W, strain NUM1, hits give low values 1.01 | locus YDR159W, strain sac3, hits give low values 0.969 | locus YDR162C, strain NBP2, hits give low values 1.01 | locus YDR195W, strain ref2 0.972 | locus YDR297W, strain sur2, hits give low values 1.02 | locus YDR318W, strain mcm21, hits give low values 1.01 | locus YDR334W, strain swr1, hits give low values 1.01 | locus YDR335W, strain msn5, hits give low values 1.01 | locus YDR388W, hits give low values 1.01 | locus YDR392W, strain spt3, hits give low values 0.932 | locus YDR502C, strain sam2, hits give low values 1.02 | locus YEL003W, strain gim4, hits give low values 1.01 | locus YEL037C, strain rad23, hits give low values 1.01 | locus YEL061C, strain CIN8 (second series), hits give low values 1.01 | locus YEL061C, strain CIN8, hits give low values 1.01 | locus YER015W, strain faa2, hits give low values 1.01 | locus YER016W, strain bim1, hits give low values 1 | locus YER110C, hits give low values 1.02 | locus YER111C, strain swi4, hits give low values 1.01 | locus YER155C, strain BEM2 (second series), hits give low values 0.999 | locus YER155C, strain BEM2, hits give low values 1.01 | locus YER167W, strain BCK2, hits give low values 1.01 | locus YFR010W, strain ubp6, hits give low values 1 | locus YGL078C, strain dbp3, hits give low values 1.01 | locus YGL086W, strain mad1, hits give low values 1.01 | locus YGL167C, strain pmr1, hits give low values 1 | locus YGL173C, strain kem1, hits give low values 1.02 | locus YGL227W, strain vid30, hits give low values 1.01 | locus YGL240W, strain doc1, hits give low values 0.984 | locus YGL248W, strain PDE1, hits give low values 1 | locus YGL253W, strain hxk2, hits give low values 1.01 | locus YGR078C, strain PAC10, hits give low values 1.01 | locus YGR135W, strain pre9, hits give low values 1.01 | locus YGR229C, strain SMI1, hits give low values 1.01 | locus YGR252W, strain gcn5, hits give low values 0.959 | locus YHR013C, strain ard1, hits give low values 1.01 | locus YHR027C, strain rpn1, hits give low values 0.993 | locus YHR030C, strain SLT2, hits give low values 1.01 | locus YHR079C, strain IRE1 (second series), hits give low values 1.01 | locus YHR094C, strain hxt1, hits give low values 1.01 | locus YHR129C, strain ARP1, hits give low values 0.997 | locus YHR142W, strain chs7, hits give low values 1.01 | locus YHR200W, strain rpn10, hits give low values 1.02 | locus YIL066C, strain RNR3, hits give low values 1.02 | locus YIL073C, strain SPO22, hits give low values 1.02 | locus YIL125W, strain kgd1, hits give low values 1.01 | locus YIR030C, strain dcg1, hits give low values 1.03 | locus YJL092W, strain hpr5, hits give low values 1.01 | locus YJL095W, strain BCK1 (second series), hits give low values 0.999 | locus YJL095W, strain BCK1, hits give low values 1.02 | locus YJL115W, strain asf1, hits give low values 1 | locus YJL129C, strain trk1, hits give low values 1 | locus YJL134W, strain LCB3, hits give low values 1.01 | locus YJL154C, strain vps35, hits give low values 1.01 | locus YJL164C, strain tpk1, hits give low values 1 | locus YJL166W, strain qcr8, hits give low values 1.01 | locus YJL168C, strain set2, hits give low values 1.01 | locus YJL187C, strain SWE1 (second series), hits give low values 1.01 | locus YJL187C, strain SWE1, hits give low values 1.03
